# From PubChem BioAssay (NCATS)
# Inconclusive results are not listed. Entries that show only a call come without a potency. Active and inactive are the calls of the source. The call rests on the fitted dose curve; in most records, active means well fitted inhibition curve with a large enough effect; inconclusive means small, poorly fitted or top-dose-only effect; inactive means flat fitted curve, though single readings scatter.
# Target: Calcium and integrin-binding protein 1 (Homo sapiens) (UniProt Q99828)
# Sequence (Q99828 whole entry, looked up): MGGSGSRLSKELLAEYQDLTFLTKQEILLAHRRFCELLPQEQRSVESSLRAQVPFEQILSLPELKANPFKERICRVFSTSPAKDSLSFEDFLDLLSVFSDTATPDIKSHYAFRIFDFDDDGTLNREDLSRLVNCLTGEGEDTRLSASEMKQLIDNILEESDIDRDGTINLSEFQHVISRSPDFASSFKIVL
# Test: Primary qHTS for Identification of Calcium Integrin Binding Protein 1 (CIB1) Competitor (AID 1508620);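 further: GST tagged CIB1 binding a fluorescein labelled alphaIIb integrin peptide tracer; top concentration of the series differs between compounds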
# Conditions: CIB1-GST / FITC-alphaIIb peptide fluorescence polarization; series mostly up to 114 µM
# Summary of the method: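 CIB1-GST (1 uM final) and compound incubated 15 min at room temperature before adding FITC-alphaIIb peptide tracer (100 nM final). Competition for binding read by fluorescence polarization (ex 480, em 540) after another 15 min at room temperature.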
row,SMILES,Potency
1,Cc1cc(C)c(-n2cc(C)c3c(Cl)nc(C)nc32)c(C)c1,inactive
2,CCC[C@@]1(CCc2ccccc2)CC(O)=C([C@H](CC)c2cccc(NS(=O)(=O)c3ccc(C(F)(F)F)cn3)c2)C(=O)O1,inactive
3,Cc1nc(Nc2ccc(F)cc2)nc(N2CCc3ccccc3C2C)c1C (stereo not drawn),inactive
4,COc1cccc(NCCC2(c3ccccc3)CC(C)(C)OC(C)(C)C2)c1,inactive
5,COC(=O)c1ccc2c(c1)nc(NC(=O)c1ccccc1)n2CCCc1ccccc1,inactive
6,Fc1ccc2c(CCNCc3cccc(OCC(F)(F)C(F)F)c3)c[nH]c2c1,inactive
7,C/C(=C/CO)CCC1C(C)CCC2C(C)(C)CCCC12C (stereo not drawn),inactive
8,COc1cc2ncnc(Nc3cccc(I)c3)c2cc1OC,inactive
9,CCC(C)C(=O)OC1C(C)C2(O)C(C=C(CO)CC3(O)C(=O)C(C)=CC32)C2C(C)(C)C12OC(=O)C(C)C (stereo not drawn),inactive
10,CC(C)[C@@H](c1ccc(C(F)(F)F)cc1CN(Cc1cc(C(F)(F)F)cc(C(F)(F)F)c1)c1nnn(C)n1)N1CCC(C(=O)O)CC1,inactive
11,Cc1noc(-c2ccc(-c3ccc(CC(=O)O)cc3)cc2)c1NC(=O)O[C@H](C)c1ccccc1Cl,inactive
12,CC(=O)C1=CCC2C3CC=C4CC(O)CC(O)C4(C)C3C(O)CC12C (stereo not drawn),inactive
13,COc1ccc(CCc2nc3c(C)c(-c4c(C)noc4C)c(C)cc3n2CCN2CCOCC2)cc1,inactive
14,CC1(C=O)CCCC2(C)C1CCC13CC(CO)C(CCC12)C3 (stereo not drawn),inactive
15,CC1CCCC(O)CC(=O)c2c(O)cc(O)cc2CC(=O)O1 (stereo not drawn),inactive
16,COCCN(C(=O)c1cc(OC)c(OC)c(OC)c1)c1nc(-c2ccccc2)cs1,inactive
17,Cc1ccc(C)c(NS(=O)(=O)c2cc(C(=O)Nc3ccccc3-c3ccccc3)ccc2C)c1,inactive
18,Cc1ccc(C(C)C)c(O[C@@H]2O[C@H](CO)[C@@H](O)[C@H](O)[C@H]2O)c1,inactive
19,C=C1/C(=C/C=C2\CCC[C@]3(C)[C@@H]([C@H](C)CC[C@@H](O)C(C)(C)O)CC[C@@H]23)C[C@@H](O)C[C@@H]1O,inactive

row,SMILES,Potency
1,O=C(Nc1ccc(-c2ccc(Cl)c(Cl)c2)cc1)C1=C(O)c2ccccc2S(=O)(=O)N1,inactive
2,Cc1ccc(N2CCN(S(=O)(=O)N3CCCCC3)CC2)c(C)c1,inactive
3,C=CC(C)(O)CC/C=C(/C)COC(=O)C(C)C1CCC(C)(C=C)O1 (stereo not drawn),inactive
4,C[C@@H](N[C@H]1CCCC[C@@H]1NC(=O)c1ccc(Cl)cc1)c1cccc2ccccc12,inactive
5,Cc1cc(OCCCS(C)(=O)=O)cc(C)c1-c1cccc(COc2ccc3c(c2)OCC3CC(=O)O)c1 (stereo not drawn),inactive
6,CC(=O)NC[C@H]1CN(c2ccc(N3CCSCC3)c(F)c2)C(=O)O1,inactive
7,CC(=O)O[C@@H]1CC[C@@]2(C)[C@H](CC[C@@H]3[C@@H]2C[C@H](OC(C)=O)[C@]2(C)[C@@H](C(C)=O)CC[C@@H]32)C1,inactive
8,CCCc1ccc(OCC(=O)N(Cc2nc(-c3cccnc3)no2)C(C)C)cc1,inactive
9,O=C(NCCCc1ccccc1)C1CCC(CNS(=O)(=O)c2cccc3nsnc23)CC1 (stereo not drawn),inactive
10,C=C1C(=O)OC2CC(C)C(CCC(C)O)=CCC12 (stereo not drawn),inactive
11,NC(=O)N1CCC(CC(=O)N2CCC(C3c4ncc(Br)cc4CCc4cc(Cl)cc(Br)c43)CC2)CC1 (stereo not drawn),inactive
12,O=S(=O)(Nc1cc(Cl)c(Oc2cnc3ccccc3c2)c(Cl)c1)c1ccc(Cl)cc1Cl,inactive
13,O=C(Nc1ccc(C(F)(F)F)cn1)N1CCN(c2ncccc2C(F)(F)F)CC1,inactive
14,COc1ccc(S(=O)(=O)n2cnc3cc(C)c(C)cc32)cc1,inactive
15,Cn1ncc(Cl)c1-c1cc(C(=O)NC(CN)Cc2ccc(F)c(F)c2)oc1Cl (stereo not drawn),inactive
16,CCC(CC)C(=O)OC12C(OC(=O)C(C)C)C(C)C3(O)C(C=C(CO)CC4(O)C(=O)C(C)=CC43)C1C2(C)C (stereo not drawn),inactive
17,O=C(NC1(c2ccccc2)CC1)c1c(CN2CCC(N3CCCCC3)CC2)c(-c2cccc(C(F)(F)F)c2)nc2cc(Br)ccc12,inactive
18,CN(C)C(=O)Nc1cc(-c2ccccc2)ccc1N(C)C,inactive
19,Nc1nc2c(s1)CCN(Cc1ccc(Cl)cc1)CC2,inactive
